Laboratory results as given in PubChem BioAssay AID602292 (National Center for Advancing Translational Sciences (NCATS), 2012).
About 380 (29%) of roughly 1,300 compounds were called active. Roughly 37% stayed inconclusive and do not appear here. This is one part of the list. Values without a mark were called inactive. Calls come from the whole dose curve; as a rule, active = well fitted inhibition curve with a large enough effect; inconclusive = small, poorly fitted or top-dose-only effect; inactive = flat fitted curve, though single readings scatter.

molecular target: Thyrotropin receptor (Homo sapiens) (UniProt P16473); assay: qHTS for antagonists of the Thyroid Stimulation Hormone Receptor: Hit Validation in Primary Screen; settings: TSHR-expressing cells, cAMP antagonist mode; series mostly up to 58 µM; activity change, negative = inhibition: at the top concentration; note: nearly all actives have a fitted effect of over 80% in size;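 for activity change, negative = inhibition: cAMP by competitive HTRF where cellular cAMP lowers the 665 nm FRET signal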
Sequence (P16473 whole entry, looked up): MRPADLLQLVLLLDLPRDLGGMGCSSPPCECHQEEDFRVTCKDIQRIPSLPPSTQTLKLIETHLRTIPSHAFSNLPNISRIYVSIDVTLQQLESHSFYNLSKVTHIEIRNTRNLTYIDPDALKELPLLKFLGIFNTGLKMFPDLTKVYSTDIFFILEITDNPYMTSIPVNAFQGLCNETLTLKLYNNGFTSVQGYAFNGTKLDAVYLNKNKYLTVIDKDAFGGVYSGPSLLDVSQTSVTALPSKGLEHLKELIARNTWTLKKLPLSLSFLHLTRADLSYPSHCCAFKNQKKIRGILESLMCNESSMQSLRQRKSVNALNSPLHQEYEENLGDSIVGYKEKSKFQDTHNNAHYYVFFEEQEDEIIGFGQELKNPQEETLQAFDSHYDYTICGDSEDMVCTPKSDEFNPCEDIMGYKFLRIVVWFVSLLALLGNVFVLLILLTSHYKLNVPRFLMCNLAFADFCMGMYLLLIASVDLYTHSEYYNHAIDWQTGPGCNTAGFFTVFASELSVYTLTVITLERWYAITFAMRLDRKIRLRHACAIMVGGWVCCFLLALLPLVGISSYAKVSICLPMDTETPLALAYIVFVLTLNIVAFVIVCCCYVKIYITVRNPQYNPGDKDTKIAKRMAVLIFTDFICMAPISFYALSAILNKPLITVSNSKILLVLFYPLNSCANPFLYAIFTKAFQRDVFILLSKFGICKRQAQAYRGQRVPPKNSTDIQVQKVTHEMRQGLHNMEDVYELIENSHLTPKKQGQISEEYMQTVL
How it was run: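 TSHR-expressing cells were pretreated with compound, then stimulated with TSH at EC80 (4nM final) for 2 hours at 37 deg C. Cellular cAMP measured by competitive HTRF (anti-cAMP cryptate, cAMP-d2) after 30 min at room temperature.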
% is set by controls: 0 for no effect and ±100 for the full control effect; potency is the fitted concentration of half-maximal effect.

SMILES	activity change, negative = inhibition [%]	Potency
COc1ccc(/C=N/n2c(C)nnc2C)c(OC)c1OC	-9.42	–
O=C1NC(=S)S/C1=C\c1cc2ccccc2nc1N1CCCCC1	–	13.5 µM (active)
CS(=O)(=O)Cc1ccc(C(=O)Nc2cccc(-c3nc4ccccc4[nH]3)c2)cc1	-7.95	–
CN(C)S(=O)(=O)c1ccc(C(=O)Nc2nc(-c3cccs3)cs2)cc1	–	19 µM (active)
CSCC[C@H](NC(=O)c1ccc(Cl)c(S(=O)(=O)N2CCCC2)c1)c1nc2ccccc2[nH]1	-4	–
O=C(Nc1cccc(Cl)c1)Nc1ccc(Br)cc1F	–	21.3 µM (active)
CCN(c1cccc(C)c1)S(=O)(=O)c1cn(CC(=O)OC)c2ccc([N+](=O)[O-])cc12	-6.34	–
Cc1[nH]n(C)c(=O)c1C(=O)c1c(-c2c(Cl)cccc2Cl)noc1C	-5.39	–
O=[N+]([O-])c1c(NCCO)cc(Sc2nc3ccccc3s2)c2nonc12	–	23.9 µM (active)
O=C(CCc1ccccc1)N1CCN(Cc2ccc(F)cc2Cl)CC1	-12.8	–
CCC1Sc2ccc(S(=O)(=O)CCC(=O)Nc3ccccc3Cl)cc2NC1=O (stereo not drawn)	-11.6	–
CCn1nc([N+](=O)[O-])c(C(C#N)c2nc3cc(C(F)(F)F)ccc3s2)c(Cl)c1=O (stereo not drawn)	–	2.69 µM (active)
CN(C)S(=O)(=O)Oc1cccc(C(=O)Nc2ccc(Cl)c(Cl)c2)c1	–	26.9 µM (active)
CC1=CC(=O)C(C(C)C)=C/C1=N/OS(=O)(=O)c1ccccc1	–	8.49 µM (active)
Cc1cccc(NC(=S)NCC(C)CSc2ccc(Cl)cc2)c1 (stereo not drawn)	–	30.1 µM (active)
O=S(=O)(Nc1cccc(-n2cnnn2)c1)c1ccccc1C(F)(F)F	-5.7	–
O=C1C=C(c2ccc(Cl)c(C(F)(F)F)c2)C[C@@H](c2ccc(F)cc2)C1	-9.8	–
COc1ccc(NC(=O)/C(Cl)=C(/Cl)S(=O)Cc2ccc(Cl)cc2)cn1 (stereo not drawn)	–	30.1 µM (active)
CCc1ccccc1NC(=O)C1CCCN(S(=O)(=O)c2ccc3c(c2)CC(C)N3C(C)=O)C1 (stereo not drawn)	-5.5	–
Cc1ccc(CCNC(=O)C2CCN(S(=O)(=O)c3cccc4cccnc34)CC2)cc1	-12.1	–
Cc1cc(C)n2c(C)nnc2c1	-0.576	–
c1ccc(C(c2nnnn2Cc2ccco2)N2CCN(c3nc4ccccc4s3)CC2)cc1 (stereo not drawn)	-5.7	–
CC(NC(=O)c1cc(=O)[nH]c2ccccc12)c1ccc(F)cc1F (stereo not drawn)	-4.26	–
CC(C)Nc1ncnc2c1nnn2Cc1ccccc1	-6.31	–

SMILES	activity change, negative = inhibition [%]	Potency
Cc1ccc(CNC(=O)CSc2nnc3c(n2)[nH]c2ccccc23)cc1	-0.519	–
COc1ccccc1CNC(=O)CSc1nc(N)c(C#N)c(-c2cccs2)c1C#N	–	37.9 µM (active)
O=C(Cn1ncc(Cl)c(Cl)c1=O)N1CCN(S(=O)(=O)c2ccc3ccccc3c2)CC1	–	9.53 µM (active)
NS(=O)(=O)c1ccc(CCNC(=O)c2cc3ccccc3s2)cc1	-13.8	–
Cn1cc(Cl)c(C(=O)N/N=C/c2ccc3c4c(cccc24)CC3)n1	-4.26	–
Cc1ccc(C(=O)Nc2cccc([N+](=O)[O-])c2)cc1S(=O)(=O)Nc1ccc(NC(=O)c2ccccc2)cc1	-4.06	–
Cc1c(Cl)sn(-c2ccc(Cl)cc2)c1=O	–	26.9 µM (active)
O=C(Nc1ccc(N2CCN(C(=O)c3ccccc3)CC2)cc1)c1cc2ccccc2o1	–	23.9 µM (active)
CC(C)(C)OC(=O)N1CCC(CC2CC(c3cccc(Br)c3)=NO2)(C(=O)NCC2CCCCC2)CC1 (stereo not drawn)	-6.34	–
O=S(=O)(Nc1cccc(-c2ccc(N3CCCCCC3)nn2)c1)c1ccc(F)cc1	-6.89	–
Cc1nn(-c2ccccc2)c(C)c1NC(=O)COc1ccc(Br)cc1Cl	–	23.9 µM (active)
COc1ccc(NC(=O)/C(Cl)=C(/Cl)S(=O)Cc2ccccc2Cl)cn1 (stereo not drawn)	–	21.3 µM (active)
CCN(CC)S(=O)(=O)c1cccc(NC(=O)CCSc2ccc(Cl)cc2)c1	–	30.1 µM (active)
O=C(NC(=S)Nc1ccccc1)c1cc(-c2ccccc2)nc2ccccc12	-9.65	–
COC(=O)c1cc(-c2c[nH]c3ccccc23)n[nH]1	-11.6	–
C/C(=N\NC(=O)c1nnn(-c2nonc2N)c1-c1ccc(Cl)c(Cl)c1)c1ccncc1	-2.3	–
Cc1ccccc1Oc1cc(-n2ncc(Cl)c(Cl)c2=O)ncn1	–	12 µM (active)
CC(C)(C)NC(=O)C(c1ccc(O)cc1)N(Cc1ccccc1)C(=O)CCC(=O)Nc1nccs1 (stereo not drawn)	-6.86	–
CC(=O)N(C1=C(Cl)C(=O)c2ccccc2C1=O)C1CCCCC1	–	30.1 µM (active)
Cc1nnc(SCC(=O)Nc2nonc2C)s1	-3.05	–
CN(C)S(=O)(=O)N1CCN(c2ccnc3cc(Cl)ccc23)CC1	-7.84	–
Cc1ccc(Cl)cc1NC(=O)c1cc2ccccc2cc1O	–	3.79 µM (active)
Cc1ccc(F)cc1CNC(=O)c1cc(COc2ccc3ncccc3c2)on1	–	21.3 µM (active)
Brc1ccc(CNc2ccc3ncccc3c2)cc1	–	23.9 µM (active)
